KB-3-1 tox: qHTS assay for MDR1-selective chemotherapeutics: Primary screen using the parental adenocarcinoma cell KB-3-1 | KB-3-1 viability, CellTiter-Glo ATP luminescence, 72 h | Potency, µM (titrated, usually from 46.1 µM), most hits filed as cytotoxic | 400,000 compounds, 1.4% hits; further: nearly all actives have a fitted effect of over 60% in size
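Screening of KB-3-1 cells (DMEM, 10% FBS, phenol-red free) ran from lowest to highest compound concentration; after 72 h at 37 °C viability was read luminescently and curves fitted.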
KB-V1 MDR tox: qHTS assay for MDR1-selective chemotherapeutics: Primary screen using the drug-selected MDR subline cells KB-V1. KB-V1 MDR cells viability, CellTiter-Glo, 72 h. Potency, µM (titrated, usually from 46.1 µM), most hits filed as cytotoxic. 400,000 compounds, 3.4% hits; further: nearly all actives have a fitted effect of over 60% in size
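Potencies derive from concentration-effect curves fitted to normalized luminescence (CellTiter-Glo) of KB-V1 cells treated for 72 h at 37 degrees C in phenol-red-free DMEM containing 10% FBS.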
SW480 rereplic: A quantitative high throughput screen for small molecules that induce DNA re-replication in SW480 colon adenocarcinoma cells; Potency, µM (series often up to 46.1 µM), most hits filed as activators; 340,000 compounds, 1.8% hits; SW480 DNA re-replication, Hoechst DNA content imaging, 48 h; further: nearly all actives have a fitted effect of over 55% in size
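Hoechst fluorescence of nuclei (405 nm excitation, 500-530 nm emission) measured by plate-scanning imager after 48 hr compound exposure at 37 C; re-replication scored as increased number of nuclei with elevated intensity.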
ELG1 repair inh: qHTS screen for small molecules that inhibit ELG1-dependent DNA repair in human embryonic kidney (HEK293T) cells expressing luciferase-tagged ELG1; HEK293T ELG1-luciferase reporter, luminescence, 16 h; DNA damage induced by 5-fluorouridine; Potency, µM (top dose mostly 46.1 µM), usual class: inhibitors; 330,000 compounds, 2.3% hits; AID 504467, 2011; further: nearly all actives have a fitted effect of over 55% in size
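In this reporter screen, reduction of luminescence relative to DMSO vehicle indicated activity. Compounds and 5-fluorouridine were added together to 2,000 cells per well, incubated for 16 hr at 37 °C, then developed with ONE-Glo.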
MCF10A rerep: A quantitative high throughput screen for small molecules that induce DNA re-replication in MCF 10a normal breast cells; 350,000 compounds, 2.9% hits; MCF 10A DNA re-replication, Hoechst nuclear intensity, 48 h; Potency, µM (titrated, usually from 46.1 µM), most hits filed as activators; further: nearly all actives have a fitted effect of over 50% in size
Numbers stand for hits. Shown are actives, neighbours in structure and some others; about 8.2% of the full set was active somewhere. The call rests on the fitted dose curve; in most records, active means well fitted curve in the direction sought with a large enough effect; inconclusive means small, poorly fitted or top-dose-only effect, or another doubt; inactive means no such curve, though single readings can be large; an effect the other way counts as inactive or inconclusive.

What do the screens show for `COc1ccc(C(=O)Nc2ccc3[nH]ccc3c2)cc1`?
KB-3-1 tox: 16µM; KB-V1 MDR tox: 16µM; SW480 rereplic: inconclusive; MCF10A rerep: inconclusive

How did CN(Cc1cnc2nc(N)nc(N)c2n1)c1ccc(C(=O)NC(CCC(=O)O)C(=O)O)cc1 (centres undefined) do in these assays?
KB-3-1 tox: 0.0052µM; KB-V1 MDR tox: inconclusive; SW480 rereplic: inactive; MCF10A rerep: inactive

Results for CCn1nc(NS(=O)(=O)c2ccccc2[N+](=O)[O-])c2cc3cccc(C)c3nc21 ?
KB-3-1 tox: inactive; KB-V1 MDR tox: inactive; SW480 rereplic: inactive; ELG1 repair inh: inactive; MCF10A rerep: inactive

What do the screens show for `COc1cccc(/C=N/NC(=O)c2cc3c(OC)cccc3[nH]2)c1OC`?
KB-3-1 tox: inactive; KB-V1 MDR tox: inconclusive; SW480 rereplic: inactive; ELG1 repair inh: inactive; MCF10A rerep: inconclusive

How did COc1ccc(Cl)cc1C(=O)Nc1ccccc1N1CCN(C)CC1 do in these assays?
KB-3-1 tox: inactive; KB-V1 MDR tox: 5.8µM; SW480 rereplic: inactive; ELG1 repair inh: inactive; MCF10A rerep: inactive

Results for O=C(Cc1ccccc1)Nc1ccc2c(c1)OC1(CCCC1)O2 ?
KB-3-1 tox: inactive; KB-V1 MDR tox: inconclusive; SW480 rereplic: inactive; ELG1 repair inh: inconclusive; MCF10A rerep: inactive

What do the screens show for `Cc1ccc(C)c(N2CCN(C3CCCCC3NS(=O)(=O)c3ccccc3)CC2)c1` (centres undefined)?
KB-3-1 tox: 16.4µM; KB-V1 MDR tox: inactive; SW480 rereplic: inactive; ELG1 repair inh: inactive; MCF10A rerep: inconclusive

Results for Cc1cc(C)c(C(O)c2ncc(-c3ccccc3F)[nH]2)c(C)c1 (centres undefined) ?
KB-3-1 tox: inactive; KB-V1 MDR tox: inactive

How did Cc1ccccc1CNC(=O)Cc1ccc(NC(=O)N2CCCCc3ccccc32)cc1 do in these assays?
KB-3-1 tox: inactive; KB-V1 MDR tox: inactive

Results for CCOC(=O)c1cc([N+](=O)[O-])cc([N+](=O)[O-])c1Sc1ncnc2nc[nH]c12 ?
KB-3-1 tox: inconclusive; KB-V1 MDR tox: inconclusive; SW480 rereplic: 11.6µM; MCF10A rerep: inconclusive

Results for CCOC(=O)[C@]12CCCC=C1N(CCC1=CCCCC1)C(=O)[C@H](CC(=O)NCCC(C)C)C2 ?
KB-3-1 tox: inactive; KB-V1 MDR tox: inconclusive

Results for O=[N+]([O-])c1cc(C(F)(F)F)ccc1Sc1nccn1Cc1ccccc1 ?
KB-3-1 tox: inactive; KB-V1 MDR tox: inactive; SW480 rereplic: inactive; ELG1 repair inh: inactive; MCF10A rerep: inconclusive

Results for CCN(CCCNC(=O)CCCN1C(=O)COc2ccc(C)cc21)c1cccc(C)c1 ?
KB-3-1 tox: inactive; KB-V1 MDR tox: 11.6µM; SW480 rereplic: inactive; ELG1 repair inh: inconclusive; MCF10A rerep: inactive

Results for Nc1nc(Br)c2c(F)cccc2c1-c1ccc(Cl)cc1 ?
KB-3-1 tox: inactive; KB-V1 MDR tox: inactive; SW480 rereplic: 21µM; ELG1 repair inh: inactive; MCF10A rerep: 7.3µM

Results for CC1CN(C(=O)Nc2ccc(C(=O)NCc3cccc(F)c3)cc2)c2ccccc2S1 (centres undefined) ?
KB-3-1 tox: inactive; KB-V1 MDR tox: inactive

Results for O=C(NCCC1=CCCCC1)C1CCCN(S(=O)(=O)c2ccccc2)C1 (centres undefined) ?
KB-3-1 tox: inactive; KB-V1 MDR tox: 9.2µM; SW480 rereplic: inactive; ELG1 repair inh: inconclusive; MCF10A rerep: inconclusive

What do the screens show for `CC(=O)N1CCc2cc(S(=O)(=O)NCCC(=O)N3CCc4ccccc4C3)ccc21`?
KB-3-1 tox: inconclusive; KB-V1 MDR tox: 23.1µM; SW480 rereplic: inactive; ELG1 repair inh: 23.1µM; MCF10A rerep: inactive

Results for O=C(CSc1nnc(NC(=O)C2CC2)s1)Nc1ccccc1Cl ?
KB-3-1 tox: inactive; KB-V1 MDR tox: inactive; SW480 rereplic: inactive; ELG1 repair inh: inactive; MCF10A rerep: inactive

Results for Cc1nc2c(cnn2-c2ccccc2Cl)c(=O)n1-c1ccc(N2CCC(C)CC2)cc1 ?
KB-3-1 tox: 16.4µM; KB-V1 MDR tox: 6.51µM; SW480 rereplic: inactive; ELG1 repair inh: 16.4µM; MCF10A rerep: inactive

Results for CCCCNC(=O)C[C@@H]1C[C@@]2(C(=O)OC)CCCCC=C2N(CCC2=CCCCC2)C1=O ?
KB-3-1 tox: inactive; KB-V1 MDR tox: inactive

What do the screens show for `O=C(CN1C(=O)NC2(CCc3ccccc32)C1=O)Nc1ccccc1Cl` (centres undefined)?
KB-3-1 tox: inactive; KB-V1 MDR tox: inactive; SW480 rereplic: inactive; ELG1 repair inh: inactive; MCF10A rerep: inactive

How did CN1C(=O)c2cccc3c(S(=O)(=O)NCCc4ccccc4)ccc1c23 do in these assays?
KB-3-1 tox: inactive; KB-V1 MDR tox: inactive; SW480 rereplic: inconclusive; ELG1 repair inh: inactive; MCF10A rerep: 23µM

Results for CC[C@]12c3[nH]c4ccc(Cl)cc4c3CCN1C(=O)[C@@H](CC(=O)NCCN1CCOCC1)C[C@@H]2C(=O)N1CCN(C(=O)c2ccco2)CC1 ?
KB-3-1 tox: inactive; KB-V1 MDR tox: inactive; SW480 rereplic: inactive; ELG1 repair inh: inactive; MCF10A rerep: inactive

Results for Cc1nc2ccccc2c2c(N)c3ccccc3n12 ?
KB-3-1 tox: inactive; KB-V1 MDR tox: inactive; SW480 rereplic: inconclusive; ELG1 repair inh: 26µM; MCF10A rerep: inactive

How did CC1(c2nnnn2-c2ccc3c(c2)OCCO3)CCC(=O)N1CCCn1ccnc1 (centres undefined) do in these assays?
KB-3-1 tox: inactive; KB-V1 MDR tox: inactive

How did COc1ccc(/C=C2\SC(N3CCc4ccccc4C3)=NC2=O)cc1 do in these assays?
KB-3-1 tox: inactive; KB-V1 MDR tox: inconclusive; SW480 rereplic: inactive; ELG1 repair inh: inactive; MCF10A rerep: inconclusive

Results for Cc1ccc(NC(=O)c2cccc(OCc3c(C)noc3C)c2)c(C)c1 ?
KB-3-1 tox: inconclusive; KB-V1 MDR tox: inconclusive; SW480 rereplic: inactive; ELG1 repair inh: inactive; MCF10A rerep: inactive

How did COc1cc(Nc2ncnc3onc(-c4ccc(Cl)cc4)c23)cc(OC)c1 do in these assays?
KB-3-1 tox: inactive; KB-V1 MDR tox: inactive

What do the screens show for `CCOc1ccc(NC(=O)CN(C)C(=O)c2c(-c3c(F)cccc3Cl)noc2C)cc1OCC`?
KB-3-1 tox: inactive; KB-V1 MDR tox: inactive; SW480 rereplic: inactive; ELG1 repair inh: inconclusive; MCF10A rerep: inactive

How did NC(Cc1ccc(C(F)(F)F)cc1)c1csc(NC(=O)Nc2ccccc2)n1 (centres undefined) do in these assays?
KB-3-1 tox: inactive; KB-V1 MDR tox: inactive

Results for COc1ccc(NC(=O)c2cc(-c3ccccn3)nc3c(C)cc(C)cc23)c(C)c1 ?
SW480 rereplic: inconclusive; ELG1 repair inh: inactive; MCF10A rerep: 10µM

Screening data deposited in PubChem by National Center for Advancing Translational Sciences (NCATS).
